# Screening results: PubChem, several laboratories
# SMARCA2 act: activators of SMARCA2 function; activation, % at 9.1 µM; 370,000 compounds, 1% hits; MG213 cells, MMTV-luciferase reporter, dexamethasone, overnight; in the data active means activation above about 7.8%
# AI-2 QS modul: Vibrio harveyi AI-2 quorum sensing modulation. activity change, % at 7.5 µM. 300,000 compounds, 0.4% hits. Vibrio harveyi JMH597 AI-2 luminescence/OD600 ratio, 9 h; hits give low values; strain lacks LuxN and CqsS sensors; 0 = neutral-control median; in the data active means activity change below about -75%, passing the limit was not always enough;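 further: luminescence divided by OD600 gain over 9 h not by final OD600 alone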
# PG9 binder: small molecules binding HIV-1 gp120 antibody PG9 | TR-FRET gp120-PG9 antibody binding | inhibition, % at 6.7 µM | 360,000 compounds, 0.43% hits | AID 624416; in the data active means inhibition above about 8.5%
# HSP90 inh: HSP90 refolding inhibition in rabbit reticulocyte lysate; luciferase refolding luminescence, 3 h; inhibition, % at 5.6 µM; 290,000 compounds, 0.91% hits;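 active means inhibition above the screen-wide mean plus 3 SD, computed separately per campaign, cut at about 16% in these data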;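 further: inhibitors lower the luminescence because luciferase stays unfolded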
# GAA850 FXN act: activators of GAA850 frataxin (FXN) promoter; HEK293 lucGAA850 FXN promoter luciferase reporter, 24 h; percent of 10 µM SAHA response; activation, % at 6 µM; 360,000 compounds, 0.56% hits; AID 540364;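 active means activation above the average of all compounds screened plus 3 SD, cutoff fixed separately per campaign, cut at about 7.5% in these data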
# HSF1 inh: HSF1 inhibition; NIH3T3-HGL HSE-luciferase, MG132-induced, luminescence 8 h; hits give low values; activity change, negative = inhibition, % at 7.5 µM (by protocol); 300,000 compounds, 0.77% hits;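 active means more than half of replicate wells show activity change below -50%, luminescence cut by over half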;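 further: luciferase reports HSF-1 transcriptional activity via heat shock element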
# PG9 binder conf: PG9 antibody binding, confirmed; 1,500 compounds, 90% hits; AID 651571; shares compounds with PG9 binder; inhibition, % at 6.7 µM; TR-FRET PG9 antibody binding, biochemical; in the data active means inhibition above about 9%
# PGV04 counter: counter-screen for PG9 binders: binding control antibody PGV04; shares compounds with PG9 binder; TR-FRET PGV04 antibody-gp120 binding, biochemical; 1,500 compounds, 95% hits; AID 651604; inhibition, % at 6.7 µM; in the data active means inhibition above about 9.5%
# PG9 binder DR: PG9 antibody binding, dose response. shares compounds with PG9 binder. TR-FRET PG9 antibody-gp120 binding inhibition. IC50, µM. 95 tested, under 10 active. AID 651848; in the data active means IC50 below about 10 µM
# PGV04 DR counter: binds control antibody PGV04 in PG9 counter-screen. IC50, µM. TR-FRET binding to control antibody PGV04. shares compounds with PG9 binder. 95 compounds, 20% hits
# PG126 DR counter: PG126 binding, dose response counter-screen | shares compounds with PG9 binder | IC50, µM | TR-FRET binding to antibody PG126, counterscreen | 95 compounds, 20% hits
# Hits are given with their value; . = inactive; / = no result given. Rows were chosen to be rich in hits. Some 3.4% of all compounds tested hit in one or more screens of this group. Unless noted, no stated cut-off is given here; in the data, active means IC50 below about 9 µM; inactive means the rest.
SMILES,SMARCA2 act,AI-2 QS modul,PG9 binder,HSP90 inh,GAA850 FXN act,HSF1 inh,PG9 binder conf,PGV04 counter,others
COc1cccc2c1[C@H](/C=C/c1ccccc1)[C@@H]([C@H](O)COC(C)=O)OC2,.,/,/,/,/,/,/,/,
CCOC(=O)Nc1cc(=O)c([N+](=O)[O-])c(N)[nH]1,.,/,.,/,/,/,/,/,
Cc1cc(NC(=O)c2cc(-c3ccccn3)nc3c(Cl)cccc23)no1,.,.,33,.,.,.,42,62,
Cc1ccccc1NS(=O)(=O)c1ccc(C(=O)NCc2ccccc2CN2CCCC2)cc1,.,/,.,/,.,/,/,/,
c1ccc(CN=C2NN=C(c3cc4ccccc4o3)CS2)cc1,.,.,.,.,.,.,/,/,
Cc1nc2ccc3nc(NC(=O)c4ccc5c(c4)OCCO5)sc3c2s1,.,.,35,.,.,.,27,56,
CCc1nc(N)c(C#N)c(-c2cccc3ccccc23)c1C,.,.,15,.,.,.,21,29,
O=C(Nc1cccc([N+](=O)[O-])c1)c1ccc2c(c1)OCCO2,.,.,.,.,.,.,/,/,
COc1cccc(C2C(C(=O)c3ccc(C)o3)=C(O)C(=O)N2c2cc(C)on2)c1 (stereo not drawn),.,.,8.7,.,.,.,17,22,
Cc1cc(C)c(Cn2c(=O)n(CCCC(=O)NCc3ccco3)c(=O)c3sccc32)c(C)c1,.,.,18.5,.,.,.,21.3,25.5,
O=C(Cn1nnc(N2CCCCC2)n1)NN=Cc1ccccc1O,.,/,.,/,/,/,/,/,
O=C(Cc1ccccc1)Nc1nc(=O)c2ccccc2s1,.,.,68,.,.,.,72,78,
CCc1ccccc1NC(=O)c1nnn(CC(=O)Nc2cccc(C)c2C)c1N,.,.,41,.,.,.,41,48,
CC(C)C1=CC2C3C(=O)N(c4ccccc4)C(=O)C3C1C(=O)C2(C)O (stereo not drawn),.,/,.,/,/,/,/,/,
CCCC[C@H]1C2CC(OC(=O)Nc3ccc(F)cc3)C(C2)[C@H]2CCCCN21 (stereo partly drawn),.,/,/,/,/,/,/,/,
COc1ccc(C)cc1NC(=O)CSc1nnc(-c2ccc(Br)cc2)o1,.,.,11,.,.,.,19,26,
COc1ccc(-c2csc(NC(=O)c3ccc(N4C(=O)CCC4=O)cc3)n2)cc1,.,.,29.0,.,.,.,28.3,50.0,
O=Cc1cn(-c2ccccc2)nc1-c1ccccc1,.,.,.,.,.,.,/,/,
CCc1nnc(NC(=O)CSc2nc3cc4c(cc3cc2C)OCCO4)s1,.,.,12,.,.,.,25,43,
CC1Cc2ccccc2N1C(=O)COC(=O)c1cc(Br)ccc1O (stereo not drawn),.,.,19.9,/,.,.,.,.,
COC(=O)[C@]12C[C@H](CC(=O)N3CCOCC3)C(=O)N(Cc3cccc4ccccc34)C1=C[C@H](COCc1ccccc1)O[C@@H]2C,.,/,/,/,/,/,/,/,
CCCCNC(=O)C[C@@H]1C[C@@]2(C(=O)OCC)CCCC=C2N(Cc2ccco2)C1=O,.,/,.,/,/,/,/,/,
COC(=O)[C@H](Cc1ccccc1)N1CC=CS1(=O)=O,.,/,.,/,/,/,/,/,
Cc1sc2ncnc(SCC(=O)NC(=O)c3cccn3C)c2c1C,.,.,53,.,.,.,55,66,
CC(=O)c1cc(-c2cc3ccccc3o2)c(=O)n2c1CCC2,.,/,/,/,/,/,/,/,
SMILES,SMARCA2 act,AI-2 QS modul,PG9 binder,HSP90 inh,GAA850 FXN act,HSF1 inh,PG9 binder conf,PGV04 counter,others
Cc1ccccc1Cn1c(=O)n(CCCC(=O)NCc2ccco2)c(=O)c2sccc21,.,.,.,.,.,.,/,/,
CCCc1nnc(NC(=S)Nc2ccccc2)s1,.,.,11.3,.,.,.,10.2,12.6,
Cc1sc2ncnc(Sc3ccccc3C(=O)O)c2c1C,.,.,31,.,.,.,37,46,
O=C(Nc1nc2ccccc2c(=O)s1)c1ccc(F)cc1Cl,.,.,70.7,.,.,.,60.0,77.2,
CCOC(=O)CCC1(C(=O)OC)C(=O)CCCCCC=C1C(=O)OC (stereo not drawn),.,/,.,/,.,/,/,/,
CCNC(=S)/C(=C(/[O-])c1ccc([N+](=O)[O-])cc1)[n+]1ccccc1,.,.,.,.,.,.,/,/,
CCOC(=O)c1c(C)[nH]c(/C(C)=N/O)c1C,.,.,.,.,.,.,/,/,
O=[N+]([O-])c1ccc(COc2ccccc2CO)cc1,.,/,.,/,/,/,/,/,
CCOC(=O)c1cc(-c2ccc(C)cc2)nc2nc(SC)[nH]c(=O)c12,.,.,24,.,.,.,33,34,
COCCCNc1nc2c(-c3cccc(C)c3)nnn2c2ccccc12,.,.,.,.,.,.,/,/,
CCc1cccc(NC(=O)Cn2c(=O)c3cccn3c3ccccc32)c1,.,.,26,.,.,.,28,36,
O=C(Nc1nnc(SCc2ccc(F)cc2)s1)c1ccc2ncsc2c1,.,.,9.7,.,.,.,19,25,
Nn1c(=S)[nH]c2sc3c(c2c1=O)CCCC3,.,.,9.7,/,.,.,10,9.4,PG9 binder DR=.;PGV04 DR counter=.;PG126 DR counter=.
CC(=O)c1sc(NC(=O)COc2ccc(Br)cc2)nc1C,.,.,18,.,.,.,21,60,
COc1cc(OC)c(OC)cc1/C=N/N(C)c1ccccc1,.,.,.,.,.,.,/,/,
